# KCNH2 3.1 block – qHTS for Inhibitors of KCHN2 3.1: Mutant qHTS. Potassium voltage-gated channel subfamily H member 2, brain isoform KCNH2 3.1 (human). U2OS KCNH2 3.1, thallium flux FluxOr; hits give low values. activity change, % (tested at about 1.8 µM). AID 720553, 2013. 0.95% of 340,000 active;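 active = maximum activity change below -70%; inconclusive = maximum activity change from -70% to -50%; inactive = maximum activity change above -50%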;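 note: thallium influx rate constant from kinetic fluorescence after stimulation buffer; % is set by controls: 0 for no effect and ±100 for the full control effect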
#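 Steps: virus added to U2OS suspension (4 h, RT, dark); medium with 10% FBS added, cells plated, 37 C overnight; FluxOr/Red40 loading buffer 45 min RT; stimulation buffer, 2 min kinetic read; rate constant normalized.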
# GLP1R cytotox – qHTS of GLP-1 Receptor Inverse Agonists: Cytotox Screen; 0.13% of 410,000 active; Potency, µM (series often up to 38.3 µM), for inactives: at the highest dose activity change, negative = inhibition, usual class: inhibitors; HEK293 cAMP-luciferase reporter cells, luminescence, 24 h;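 note: loss of luciferase light is scored as toxicity; potency is the fitted concentration of half-maximal effect; % is set by controls: 0 for no effect and ±100 for the full control effect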
#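 Cells in DMEM/10% Nu serum/1% pen-strep, 1536-well format. Pre-incubated 12 h, dosed with 23 nL compound, incubated a further 24 h. Luciferase detection, 12 min at room temp, luminescence.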
# GLS inhibitor – qHTS for Inhibitors of Glutaminase (GLS) | Glutaminase kidney isoform, mitochondrial (Homo sapiens), O94925 | GLS enzymatic activity, qHTS titration | Potency, µM (top dose mostly 45.5 µM), without a hit: at the highest dose activity change, negative = inhibition, most hits filed as inhibitors | 0.21% of 410,000 active | AID 624170, 2012; note: potency is the fitted concentration of half-maximal effect; % is set by controls: 0 for no effect and ±100 for the full control effect
#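 Read-out is an Amplex red fluorescence increase coupled through glutamate oxidase and HRP, measured before and after 30 min room-temperature incubation. hKGA is in 45 mM KH2PO4 (pH 8.2) with 0.02% Tween-20; glutamine added as 1mM solution.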
# GLP1R ag – qHTS of GLP-1 Receptor Agonists; HEK293 GLP-1R CRE-luciferase, luminescence, 4-6 h; cells express a hypersensitive GLP-1R form; Potency, µM (highest dose often 45.6 µM), for the others: at the top dose activation, hits mostly activators; 0.007% of 380,000 active; AID 624172, 2012; note: potency is the fitted concentration of half-maximal effect; % of control where 0% means no effect
# Target sequence (P43220 whole entry, looked up): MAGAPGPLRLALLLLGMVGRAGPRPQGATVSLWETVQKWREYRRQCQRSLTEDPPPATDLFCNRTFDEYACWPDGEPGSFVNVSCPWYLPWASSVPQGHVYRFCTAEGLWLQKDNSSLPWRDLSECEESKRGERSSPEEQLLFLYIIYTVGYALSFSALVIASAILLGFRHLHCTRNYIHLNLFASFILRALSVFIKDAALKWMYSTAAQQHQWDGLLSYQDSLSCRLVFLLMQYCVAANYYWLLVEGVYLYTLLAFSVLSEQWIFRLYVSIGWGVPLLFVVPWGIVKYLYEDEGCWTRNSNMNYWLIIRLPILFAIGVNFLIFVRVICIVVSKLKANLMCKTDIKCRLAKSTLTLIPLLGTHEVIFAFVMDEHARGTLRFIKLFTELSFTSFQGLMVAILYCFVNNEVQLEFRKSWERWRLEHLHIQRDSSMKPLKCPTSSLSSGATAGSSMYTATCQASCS
# GLP1R inv ag – qHTS of GLP-1 Receptor Inverse Agonists (Inhibition Mode) | HEK293 GLP-1R CRE-luciferase, luminescence, 24 h; GLP-1R form is constitutively active | Potency, µM (titrated, usually from 38.3 µM), without a hit: at the highest dose activity change, negative = inhibition, most hits filed as inhibitors | 1.6% of 410,000 active; note: potency is the fitted concentration of half-maximal effect; % is set by controls: 0 for no effect and ±100 for the full control effect; nearly all actives have a fitted effect of over 55% in size
#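 Stable HEK293 clone (constitutively active GLP-1R + cAMP-response luciferase); 200 cells/uL plated, 12 h pre-culture, compound 24 hr, 37 deg C/5% CO2; detection reagent 12 min RT; luminescence.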
# KCNH2 WT inh – qHTS for Inhibitors of KCHN2 3.1: Wildtype qHTS; Voltage-gated inwardly rectifying potassium channel KCNH2 (Homo sapiens), Q12809; activity change, % at 1.84 µM; U2OS, BacMam KCNH2, thallium flux FluxOr; hits give low values; 0.37% of 340,000 active;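 active = maximum activity change below -70%; inconclusive = maximum activity change between -70% and -50%; inactive = maximum activity change above -50%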; note: % is set by controls: 0 for no effect and ±100 for the full control effect
#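 U2OS cells transduced with wild-type KCNH2 virus are loaded with FluxOr dye for 45 min, and thallium flux is measured in kinetic reads before and after stimulation buffer. Rate constants are normalized to DMSO controls.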
# * marks the source's active call; other numbers are inactive results; ? = inconclusive; . = no result given; [ ] = remark or other dose. A selection: hits, their analogues and other compounds. The true share with any hit is near 2.8%. Unless noted, calls come from the whole dose curve; as a rule, active = well fitted curve in the direction sought with a large enough effect; inconclusive = small, poorly fitted or top-dose-only effect, or another doubt; inactive = no such curve, though single readings can be large; an effect the other way counts as inactive or inconclusive.
SMILES,KCNH2 3.1 block,GLP1R cytotox,GLS inhibitor,GLP1R ag,GLP1R inv ag,KCNH2 WT inh
Cc1cccc(N2C(=O)CSC23C(=O)N(CC(=O)NCCc2ccccc2)c2ccccc23)c1 (centres undefined),.,-4%,-18%,-5%,-12%,.
Cc1ccc(CN(Cc2ccco2)C(=O)COc2c(C)cc(C)cc2C)cc1,.,3%,-7%,.,2.8µM*,.
O=C1CCCc2ccccc2N1Cc1ccc(Cl)cc1Cl,-17,-1%,2%,-6%,11µM*,-8
COc1ccc(CNC(=S)Nc2cc(C)ccc2C)cc1,-12,-22%,-11%,0%,?,-5
COc1cc(C(=O)N/N=C/c2ccc(OC)c(CN3CCN(c4ccc(F)cc4)CC3)c2)ccc1O,-105*,8%,4%,8%,14%,.
CCOc1ccc(C(=O)CCC(=O)N(CC)CC(=O)Nc2c(F)cccc2F)cc1,2,3%,-18%,0%,4%,-14
COc1ccc(C(=O)NC(=S)N(Cc2ccccc2)Cc2ccccc2)cc1,-11,?,0%,2%,?,-102*
O=C(CCNS(=O)(=O)c1ccccc1C(F)(F)F)NCCCSc1ccccc1,3,2%,3%,10%,13µM*,-4
NC(N)=N/N=C/c1ccc(OCc2ccccc2Cl)cc1,-14,?,3%,-23%,11µM*,41
Cn1c(Sc2ccc(Br)cc2)c(C=O)c2ccccc21,-45,-20%,2%,-23%,4.5µM*,-10
C=C1C(=O)[C@]23C[C@H]1CCC2[C@]1(C)CCC[C@@](C)(C(=O)O)C1C[C@@H]3O (some centres undefined),.,?,13%,-12%,1.8µM*,.
COc1cc(Nc2ccccn2)cc(C(=O)Nc2cccc(C(F)(F)F)c2)c1,-18,?,-1%,2%,11µM*,-12
CCOc1ccc(NC(=O)CC2C(=O)N(CC)C(=S)N2CCNC(C)=O)cc1 (centres undefined),-8,1%[1.53 µM],?,3%,-11%,-4
COc1cc2ccccc2cc1C(=O)NC1CCC(C)CC1 (centres undefined),-7,-9%,-1%,?,10µM*,-16
O=C1c2ccccc2C(=O)N1CSc1nnc(Nc2ccccc2)s1,-105*,-3%,-1%,1%,8%,-1
CC1(C)Cc2nc3oc4c(=O)n(CC(=O)Nc5ccccc5)cnc4c3cc2CO1,.,-13%,-16%,9%,-16%,5
CCc1ccc(OCCNC(=O)c2ccccc2SCc2ccccc2)cc1,-1,4%,7%,-2%,7.1µM*,-2
COc1ccccc1N1CCN(C(=O)CN2C(=O)COc3ccc(S(=O)(=O)N4CCCC4)cc32)CC1,.,4%,9%,-4%,2%,.
NCCCn1c(C(=O)c2cc(Cl)c(N)c(Cl)c2)c2ccc([N+](=O)[O-])cc2[n+]1[O-],-7,?,6%,-4%,-32%,25
COc1ccc(-c2c(-c3ccsc3)oc(=O)c3cc(OC)c(OC)cc23)cc1,20,3%,5%,-5%,22%,-8
COc1ccc(OC)c(NC(=O)N2CC3CCCN3c3ccccc32)c1 (centres undefined),.,9%,21%,.,?,.
C/C(=N\NC(=O)c1cc2ccccc2cc1O)c1cc2ccccc2o1,1,-1%,8%,-3%,?,-9
Cc1ccc2c(c1)c1c(n2CC(O)CNC(C)(C)C)CCCC1 (centres undefined),-4,-26%,11%,3%,10µM*,13
COC(=O)CCc1nc2cc(Cl)ccc2n(Cc2ccccc2)c1=O,-8,3%,-2%,24%,?,13
COc1ccc(N2C(=NC(=O)CCC3CCCC3)SC3CS(=O)(=O)CC32)cc1 (centres undefined),56,-31%,-2%,-6%,21%,11
SMILES,KCNH2 3.1 block,GLP1R cytotox,GLS inhibitor,GLP1R ag,GLP1R inv ag,KCNH2 WT inh
CC(C)C[C@@H](CN1CCC[C@@H]1CN1C(=S)NC[C@@H]1Cc1ccc(O)cc1)N1C[C@H](Cc2ccccc2)N(CCc2ccccc2)C1=S,.,1%,4%,-5%,?,.
CCOC(=O)c1cc2c(=O)n3ccccc3nc2n(C(C)C)c1=NC(=O)C(C)(C)Oc1ccc(Cl)cc1,.,145%,2%,.,16%,.
CC(C)(C)c1ccc(OCC(=O)Nc2c(C(=O)c3ccc(F)cc3)oc3ccccc23)cc1,.,-2%,-2%,.,6%,.
Cc1ccc(-c2cc(C(=O)N3CCCC3)no2)cc1,1,11%,-2%,-13%,4µM*,-15
O=C(COc1cccc(OC(F)F)c1)Nc1ccc(SC(F)F)cc1,-32,3%,3%,9%,10µM*,?
Cc1ccc(C)c(OCCC(=O)N2CCN(S(=O)(=O)c3cc(C)ccc3C)CC2)c1,-1,-10%,-10%,11%,11µM*,-1
COc1ccc(NC(=O)c2cccc(F)c2)cc1Cl,-5,-13%,3%,6%,?,0
Cc1cc(C)n(C(C)CC(=O)NCc2ccc(N(C)C)cc2)n1 (centres undefined),.,7%,29%,.,-1%,.
COc1ccc(C)cc1NS(=O)(=O)c1c(C(=O)N2CCCCCC2)c(C)n(C)c1C,.,1%,19%,.,4%,.
S=c1[nH]nc(-c2ccc(Cl)cc2)n1Cc1ccccc1,4,-6%,-21%,0%,-23%,-306*
COc1ccc(N(CC(=O)Nc2ccc(C)cc2C)S(=O)(=O)c2c(C)n[nH]c2C)cc1,-1,-10%,-1%,-5%,?,13
Cc1ccc(OCC(=O)Nc2cc(-c3nc4ccccc4[nH]3)ccc2C)c(C)c1,.,4%,1%,1%,1%,.
CCC(=O)N(Cc1cc(=O)[nH]c2ccccc12)c1ccc(C)cc1,22,-11%,0%,16%,?,-2
CCCc1nnc(SCC(=O)Nc2nnc(CC)s2)n1CC1CCCO1 (centres undefined),16,1%,2%,7%,11%,5
Cc1cc(C)nc(N/N=C/c2ccccc2OCc2ccc(Br)cc2)n1,-1,12%,19%,-3%,-7%,-20
O=C(NCc1cccnc1)c1ccc(CS(=O)(=O)Cc2ccc(Cl)cc2)o1,-9,-1%,-7%,2%,5%,-9

# High-throughput results (PubChem BioAssay)
